Drawing on PubChem BioAssay (NCI), this text covers growth for seven compounds.

Among the test systems are NCI-H23 lung; NCI-H226 lung; NCI-H322M lung; HOP-62 NSCLC; NCI-H460 lung; HOP-92 NSCLC; NCI-H522 lung; A549/ATCC NSCLC; 786-0 renal; DU-145 prostate; K-562 leukemia; MALME-3M melanoma; MDA-MB-231 breast; RXF 393 renal; SF-268 CNS; SF-295 CNS; SF-539 CNS; UACC-257 melanoma; M14 melanoma; COLO 205 colon.
Holding throughout (experiment): NCI-60 one-dose screen, 48 h (100 = growth as untreated, 0 = no growth, -100 = all killed)
Holding throughout (settings): 10 µM unless noted

This is part of a sample that, as a whole, favours compounds with a hit. Of some 83,000 tested, about 20% had one in any assay.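 Step 1: grow cells in 96-well plates. Step 2: add test compound at a single concentration. Step 3: incubate 48 h. Step 4: record percent growth.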 Values without a mark were called inactive. The source made the active and inactive calls. Rule for the calls: active = growth percent below 10; inactive = the rest.

`Cc1ccc(C(=O)NN2C(=O)CSC2c2cccc([N+](=O)[O-])c2)cn1` (stereo not drawn): the growth with NCI-H23 lung is 93.2%; in the assay with NCI-H226 lung, 95.6%; in the assay with NCI-H322M lung, 104%; in the assay on HOP-62 NSCLC, 93%; in the assay on NCI-H460 lung, 108%; in the assay with HOP-92 NSCLC, 81.3%. Moreover, the growth in the assay on NCI-H522 lung is 109%; with A549/ATCC NSCLC it was 92.9%; with 786-0 renal, 106%; in the assay with DU-145 prostate, 107%; in the assay with K-562 leukemia, 98.9%; in the assay on MALME-3M melanoma, 111%. For the same compound, the growth in the assay on MDA-MB-231 breast was 96.6%; with RXF 393 renal, 82.8%; in the assay on SF-268 CNS, 104%; in the assay on SF-295 CNS, 99.4%; with SF-539 CNS it was 106%; in the assay on UACC-257 melanoma, 75.8%. The growth with M14 melanoma was 96.4%.

For the compound `O=C1/C(=C/c2ccccc2[N+](=O)[O-])Oc2ccc(O)c(O)c21`, the growth in the assay with NCI-H23 lung was 33.5%; in the assay with NCI-H226 lung it was 83.3%; with NCI-H322M lung it was 81%; in the assay on HOP-62 NSCLC, 71.3%; in the assay on NCI-H460 lung, 60.6%; in the assay with HOP-92 NSCLC, 76.6%. Further, the growth is 72.3% in the assay on A549/ATCC NSCLC; 47.2% with 786-0 renal; 57.7% with COLO 205 colon; 32.5% in the assay on DU-145 prostate; 17.2% in the assay with K-562 leukemia; 45% with MALME-3M melanoma. Also, the growth with MDA-MB-231 breast is 45.6%; in the assay with RXF 393 renal it was 5.8% (active); in the assay on SF-268 CNS, 60.4%; in the assay on SF-295 CNS, 85.2%; with SF-539 CNS, 29%; with UACC-257 melanoma, 49.3%. The growth with M14 melanoma is 54.9%.

On to `O=c1c2cc(F)ccc2sc2c(NCCN3CCOCC3)nc3ccccc3c12`, for which the growth is 85.1% with NCI-H23 lung; 91.3% in the assay with NCI-H226 lung; 77.8% in the assay on NCI-H322M lung; 80.9% in the assay with HOP-62 NSCLC; 31.8% in the assay on NCI-H460 lung; 44.6% in the assay with HOP-92 NSCLC. In addition, the growth was 69.3% in the assay with A549/ATCC NSCLC; 59.2% with 786-0 renal; 53.2% in the assay on COLO 205 colon; 68.4% with DU-145 prostate; 0.338% (active) with K-562 leukemia; 92% in the assay with MALME-3M melanoma. Moreover, the growth in the assay on MDA-MB-231 breast was 25.9%; with RXF 393 renal it was 72.9%; with SF-268 CNS, 68.7%; in the assay on SF-295 CNS, 89.4%; in the assay with SF-539 CNS, 74.7%; in the assay on UACC-257 melanoma, 98.2%. For the same compound, the growth with M14 melanoma was 46.5%.

Regarding `CCOC(=O)/C(C#N)=C\Nc1ccc2ncnc(Nc3ccc(Cl)cc3Cl)c2c1`, the growth with NCI-H23 lung is 99.5%; in the assay on NCI-H226 lung, 99.8%; with NCI-H322M lung it was 75.6%; in the assay with HOP-62 NSCLC, 101%; in the assay on NCI-H460 lung, 84.8%; in the assay on HOP-92 NSCLC it was 56.5%. Further, the growth in the assay with A549/ATCC NSCLC is 72.1%; in the assay on 786-0 renal, 82.6%; in the assay on COLO 205 colon it was 108%; with DU-145 prostate, 55.9%; with K-562 leukemia, 59.7%; with MALME-3M melanoma it was 140%. The growth in the assay on MDA-MB-231 breast is 85.2%; in the assay on RXF 393 renal, 77%; in the assay with SF-268 CNS, 73%; in the assay with SF-295 CNS it was 82.2%; in the assay with SF-539 CNS, 92.7%; in the assay on UACC-257 melanoma it was 97.2%. The growth in the assay with M14 melanoma was 106%.

For the compound `c1ccc2c(-c3nc(-c4c[nH]c5ccncc45)cs3)c[nH]c2c1`, the growth with NCI-H23 lung was 74.4%; in the assay on NCI-H226 lung, 78.5%; in the assay on NCI-H322M lung, 79.1%; in the assay on HOP-62 NSCLC, 49.3%; in the assay with NCI-H460 lung, -26.4% (active); in the assay with HOP-92 NSCLC, 49.2%. The growth in the assay on A549/ATCC NSCLC is 34.5%; in the assay with 786-0 renal, 64.9%; in the assay with COLO 205 colon, -77.8% (active); in the assay on DU-145 prostate it was 44.5%; in the assay with K-562 leukemia, -32% (active); with MALME-3M melanoma, -48.8% (active). Also, the growth in the assay on MDA-MB-231 breast is 12.7%; in the assay on RXF 393 renal, 74.9%; in the assay with SF-268 CNS, 68.5%; in the assay with SF-295 CNS, 50.2%; with SF-539 CNS, 53%; in the assay with UACC-257 melanoma it was 96.1%. In the assay on M14 melanoma, the growth is -69.7% (active).

For the compound `OC(COc1ccccc1Cl)CN1CCN(c2cccc(Cl)c2)CC1` (stereo not drawn), the growth with NCI-H23 lung is 100%; in the assay with NCI-H226 lung, 96.5%; in the assay with NCI-H322M lung, 108%; in the assay with HOP-62 NSCLC, 119%; in the assay on NCI-H460 lung it was 121%; in the assay with HOP-92 NSCLC it was 79.2%. Also, the growth with A549/ATCC NSCLC was 101%; in the assay on 786-0 renal, 98.3%; in the assay on COLO 205 colon, 101%; in the assay with DU-145 prostate, 114%; in the assay on K-562 leukemia, 108%; with MALME-3M melanoma, 107%. Moreover, the growth was 89.3% in the assay with MDA-MB-231 breast; 118% in the assay on RXF 393 renal; 105% in the assay with SF-268 CNS; 105% in the assay with SF-295 CNS; 101% in the assay with SF-539 CNS; 93.4% in the assay on UACC-257 melanoma. The growth in the assay with M14 melanoma was 98.1%.

Turning to `COc1cc(C(=O)c2cc(C)c3[nH]c4ccc(C)cc4c3c2C)cc(OC)c1OC`, the growth was 16.7% with NCI-H23 lung; 54.4% in the assay on NCI-H226 lung; 39.9% in the assay on NCI-H322M lung; 38.9% with HOP-62 NSCLC; 6.57% (active) in the assay with NCI-H460 lung; 29.2% in the assay on HOP-92 NSCLC. In addition, the growth in the assay on A549/ATCC NSCLC was 20.9%; in the assay with 786-0 renal, 19.4%; with COLO 205 colon, -19.2% (active); in the assay with DU-145 prostate, 1.16% (active); with K-562 leukemia it was 11.5%; in the assay with MALME-3M melanoma, 34.3%. The growth with MDA-MB-231 breast was 27.6%; in the assay on RXF 393 renal it was 36.8%; in the assay with SF-268 CNS it was 29.3%; in the assay on SF-295 CNS, 11.7%; in the assay with SF-539 CNS, 0.519% (active); with UACC-257 melanoma, 68.8%. Further, the growth in the assay on M14 melanoma is 23.7%.
